Data as given in PubChem BioAssay AID1159580 (chemical genetic matrix, 2015).
Where “and” joins values, the source holds several entries; their conditions need not be identical. Identical values can stand only once. Among all 5,500 compounds or so, about 2,000 (36%) were called active. About 18% were inconclusive and are not listed. Rule as the data show it: active = normalized growth mostly below about 0.91 (no sharp cut-off); inconclusive = no clear call, values can overlap the other calls; inactive = mostly above about 0.92. The list shows a part of the results.

Experiment: chemical genetic growth profiling, strain panel (AID 1159580);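 also: tested at 20 µM; growth read once vehicle control cultures reached saturation at 30 °C; 1 = growth at the plate median or of vehicle wells; lower values mean less growth of the strain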
Settings: S. cerevisiae deletion strains, growth OD

Measured: normalized growth

Cc1ncc(CNC(=O)N(CCCl)N=O)c(N)n1
inactive: locus YAL013W, strain DEP1, active compounds read low 1.01 and 1 | locus YAL021C, strain ccr4, active compounds read low 0.948 | locus YAL026C, strain drs2, active compounds read low 1.02 | locus YAL030W, strain snc1, active compounds read low 1.01 | locus YAL040C, strain CLN3, active compounds read low 0.981 | locus YBL061C, strain skt5, active compounds read low 1.01 | locus YBR009C, strain hhf1, active compounds read low 0.992 | locus YBR021W, strain FUR4, active compounds read low 0.994 | locus YBR023C, strain chs3, active compounds read low 1 | locus YBR171W, strain sec66, active compounds read low 1.02 | locus YBR229C, strain ROT2, active compounds read low 1.03 | locus YBR231C, strain swc5, active compounds read low 1.03 | locus YBR279W, strain paf1, active compounds read low 1 | locus YCL011C, strain gbp2, active compounds read low 1 | locus YCL016C, strain dcc1, active compounds read low 0.978 | locus YCL029C, strain bik1, active compounds read low 0.985 | locus YCL061C, strain MRC1 (second series), active compounds read low 1 | locus YCL061C, strain MRC1, active compounds read low 0.999 | locus YCL069W, strain vba3, active compounds read low 1.01 | locus YCR088W, strain abp1, active compounds read low 1.01 | locus YDL005C, strain med2, active compounds read low 1.01 | locus YDL035C, strain GPR1, active compounds read low 1 | locus YDL040C, strain nat1, active compounds read low 1.02 | locus YDL074C, strain BRE1, active compounds read low 1.02 | locus YDL101C, strain DUN1, active compounds read low 1.01 | locus YDL134C, strain PPH21, active compounds read low 1.03 | locus YDL185W, strain tfp1, active compounds read low 0.985 | locus YDL192W, strain arf1, active compounds read low 0.997 | locus YDR001C, strain nth1, active compounds read low 1.01 | locus YDR069C, strain doa4, active compounds read low 1.02 | locus YDR101C, strain arx1, active compounds read low 0.983 | locus YDR137W, strain rgp1, active compounds read low 1.04 | locus YDR150W, strain NUM1, active compounds read low 1.03 and 0.998 | locus YDR159W, strain sac3, active compounds read low 1.08 | locus YDR162C, strain NBP2, active compounds read low 1 | locus YDR195W, strain ref2 0.993 | locus YDR297W, strain sur2, active compounds read low 1.02 | locus YDR318W, strain mcm21, active compounds read low 1 | locus YDR334W, strain swr1, active compounds read low 1.02 | locus YDR335W, strain msn5, active compounds read low 1.01 | locus YDR363W, strain ESC2, active compounds read low 1 | locus YDR388W, active compounds read low 0.986 | locus YDR392W, strain spt3, active compounds read low 0.917 | locus YDR502C, strain sam2, active compounds read low 0.99 | locus YEL003W, strain gim4, active compounds read low 1.01 | locus YEL037C, strain rad23, active compounds read low 1.01 | locus YEL061C, strain CIN8 (second series), active compounds read low 1.01 | locus YEL061C, strain CIN8, active compounds read low 1.02 | locus YER002W, strain NOP16, active compounds read low 1 | locus YER015W, strain faa2, active compounds read low 0.982 | locus YER016W, strain bim1, active compounds read low 1.02 | locus YER110C, active compounds read low 0.979 | locus YER111C, strain swi4, active compounds read low 1.01 | locus YER155C, strain BEM2 (second series), active compounds read low 1.03 | locus YER155C, strain BEM2, active compounds read low 1 | locus YER167W, strain BCK2, active compounds read low 1.01 | locus YFR010W, strain ubp6, active compounds read low 1.01 | locus YGL078C, strain dbp3, active compounds read low 0.991 | locus YGL086W, strain mad1, active compounds read low 1 | locus YGL167C, strain pmr1, active compounds read low 1 | locus YGL173C, strain kem1, active compounds read low 1.01 | locus YGL227W, strain vid30, active compounds read low 1.01 | locus YGL240W, strain doc1, active compounds read low 1.01 | locus YGL248W, strain PDE1, active compounds read low 1.02 | locus YGL253W, strain hxk2, active compounds read low 1.01 | locus YGR078C, strain PAC10, active compounds read low 1.01 | locus YGR135W, strain pre9, active compounds read low 1 | locus YGR229C, strain SMI1, active compounds read low 0.994 | locus YGR252W, strain gcn5, active compounds read low 0.976 | locus YHR013C, strain ard1, active compounds read low 1 | locus YHR027C, strain rpn1, active compounds read low 1.04 | locus YHR030C, strain SLT2, active compounds read low 1.02 and 0.958 | locus YHR079C, strain IRE1 (second series), active compounds read low 0.984 | locus YHR079C, strain IRE1, active compounds read low 0.957 | locus YHR094C, strain hxt1, active compounds read low 0.989 | locus YHR129C, strain ARP1, active compounds read low 1.02 | locus YHR142W, strain chs7, active compounds read low 1.01 | locus YHR200W, strain rpn10, active compounds read low 0.988 | locus YIL066C, strain RNR3, active compounds read low 1.02 | locus YIL073C, strain SPO22, active compounds read low 0.994 | locus YIL125W, strain kgd1, active compounds read low 0.995 | locus YIR030C, strain dcg1, active compounds read low 0.987 | locus YJL092W, strain hpr5, active compounds read low 0.978 | locus YJL095W, strain BCK1 (second series), active compounds read low 1.03 | locus YJL095W, strain BCK1, active compounds read low 0.999 and 0.951 | locus YJL115W, strain asf1, active compounds read low 1.01 | locus YJL129C, strain trk1, active compounds read low 1.03 | locus YJL134W, strain LCB3, active compounds read low 1.02 | locus YJL154C, strain vps35, active compounds read low 1.01 | locus YJL164C, strain tpk1, active compounds read low 0.988 | locus YJL166W, strain qcr8, active compounds read low 1.01 | locus YJL168C, strain set2, active compounds read low 0.99 | locus YJL187C, strain SWE1 (second series), active compounds read low 1.02 | locus YJL187C, strain SWE1, active compounds read low 0.993 | locus YJR043C, strain POL32, active compounds read low 0.902 | locus YJR066W, strain TOR1, active compounds read low 0.901
